Measurements: PubChem BioAssay (NCI)
The panel holds about 79,000 compounds, 15% with a hit somewhere; the sample as a whole holds those more often. Values without a mark were called inactive. Active and inactive are the calls of the source. Rule as the data show it: active = growth inhibition above about 70%; inactive = the rest.

Test: NCI Yeast Anticancer Drug Screen. Data for the rad18 strain (AID 177)
Details: S. cerevisiae rad18 mutant growth inhibition, stronger effect = higher value
Procedure: Growth inhibition of yeast strains with defined genetic alterations is measured as a screen for potential anti-cancer activity. Selected strains with alterations in DNA damage repair or cell cycle control were exposed to compounds and growth inhibition was measured relative to vehicle treated controls. The strain used in this assay is rad18

## c1ccc2c(OCC3CO3)cccc2c1 (stereo not given)
At 1.2 µM
  growth inhibition: 18%
At 3.7 µM
  growth inhibition: 55%
At 11.0 µM
  growth inhibition: 86% (active)
At 33.0 µM
  growth inhibition: 95% (active)
At 100.0 µM
  growth inhibition: 98% (active)

## C=C(C(=C)n1nnc(C(=O)OC)c1C(=O)OC)n1nnc(C(=O)OC)c1C(=O)OC
At 1.2 µM
  growth inhibition: 0%
At 3.7 µM
  growth inhibition: 0%
At 11.0 µM
  growth inhibition: 1%
At 33.0 µM
  growth inhibition: 0%
At 100.0 µM
  growth inhibition: -1%

## CC(=O)OCC1OC2OC(=O)NC2C(OC(C)=O)C1OC(C)=O (stereo not given)
At 1.2 µM
  growth inhibition: -3%
At 3.7 µM
  growth inhibition: -1%
At 11.0 µM
  growth inhibition: 0%
At 33.0 µM
  growth inhibition: -3%
At 100.0 µM
  growth inhibition: -2%

## CCC(=O)c1cc(C(=O)C(=S)SC)cc(C(=O)C(=S)SC)c1
At 1.2 µM
  growth inhibition: -6%
At 3.7 µM
  growth inhibition: 49%
At 11.0 µM
  growth inhibition: 97% (active)
At 33.0 µM
  growth inhibition: 98% (active)
At 100.0 µM
  growth inhibition: 94% (active)

## CSc1nc(C)c(CCOC(C)=O)c(N=P(c2ccccc2)(c2ccccc2)c2ccccc2)n1
At 1.2 µM
  growth inhibition: 16%
At 3.7 µM
  growth inhibition: 12%
At 11.0 µM
  growth inhibition: 4%
At 33.0 µM
  growth inhibition: 3%
At 100.0 µM
  growth inhibition: 91% (active)

## CSc1nnc(SC)nn1
At 1.2 µM
  growth inhibition: -4%
At 3.7 µM
  growth inhibition: 11%
At 11.0 µM
  growth inhibition: 12%
At 33.0 µM
  growth inhibition: 67%
At 100.0 µM
  growth inhibition: 98% (active)

## CCC(C)NC1=NCC(C)S1 (stereo not given)
At 1.2 µM
  growth inhibition: -12%
At 3.7 µM
  growth inhibition: 0%
At 11.0 µM
  growth inhibition: -6%
At 33.0 µM
  growth inhibition: -26%
At 100.0 µM
  growth inhibition: -32%

## COc1ccc(/C=C/c2sc3ccccc3[n+]2CCCCI)cc1OC
At 1.2 µM
  growth inhibition: -3%
At 3.7 µM
  growth inhibition: 0%
At 11.0 µM
  growth inhibition: 9%
At 33.0 µM
  growth inhibition: 86% (active)
At 100.0 µM
  growth inhibition: 96% (active)
